GDH-TPI counter-1 = inhibits GDH-TPI coupling enzymes, artifact for Mtb FBA screen; GDH-TPI coupled enzyme counterscreen, NADH absorbance; inhibition, % at 4.8 µM; actives 1.2% (n = 360,000); AID 588335; in the data active means inhibition above about 30%;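 further: 0% = DMSO wells and 100% = wells lacking the enzyme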
Mtb betalactam = beta-lactam sensitization of Mtb H37Rv | M. tuberculosis H37Rv growth with meropenem, percent inhibition | inhibition, % at 25 µM | actives 0.27% (n = 330,000); call rule not given here;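 further: growth measured after seven days incubation then overnight dye step; 0% = bacteria only wells and 100% = bacteria with antibiotic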
Mtb FBA inh = inhibitors of M. tuberculosis fructose-bisphosphate aldolase | P9WQA3 | purified M. tuberculosis FBA, fluorescence read-out | inhibition, % at 1 µM | actives 2.3% (n = 360,000); in the data active means inhibition above about 27%;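 further: 0% = vehicle and 100% = reference inhibitor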
Rv3671c protease = inhibitors of M. tuberculosis serine protease Rv3671c. P9WHR9. inhibition, % at 5.96 µM. actives 0.048% (n = 320,000). AID 2606;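 further: extracellular domain of Rv3671c used as enzyme; 0% = enzyme with DMSO and 100% = no enzyme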
Mtb UGM inh = blocks M. tuberculosis UGM enzyme; purified UGM, fluorescence polarization probe displacement; actives 0.06% (n = 320,000); P9WIQ1; inhibition, % at 10 µM; in the data active means inhibition above about 10%, passing the limit was not always enough; inconclusive means no clear call, values can overlap the other calls
RecA splice inh = blocks M. tuberculosis RecA intein splicing; P9WHJ3; cell-free RecA intein splicing, fluorescence; inhibition, % (no concentration beside the values); actives 0.75% (n = 290,000); AID 2221; in the data active means inhibition above about 30%; inconclusive means no clear call, values can overlap the other calls;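 further: 0% = vehicle wells and 100% = reference inhibitor control wells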
Target sequence (P9WHJ3 whole entry, looked up, canonical isoform): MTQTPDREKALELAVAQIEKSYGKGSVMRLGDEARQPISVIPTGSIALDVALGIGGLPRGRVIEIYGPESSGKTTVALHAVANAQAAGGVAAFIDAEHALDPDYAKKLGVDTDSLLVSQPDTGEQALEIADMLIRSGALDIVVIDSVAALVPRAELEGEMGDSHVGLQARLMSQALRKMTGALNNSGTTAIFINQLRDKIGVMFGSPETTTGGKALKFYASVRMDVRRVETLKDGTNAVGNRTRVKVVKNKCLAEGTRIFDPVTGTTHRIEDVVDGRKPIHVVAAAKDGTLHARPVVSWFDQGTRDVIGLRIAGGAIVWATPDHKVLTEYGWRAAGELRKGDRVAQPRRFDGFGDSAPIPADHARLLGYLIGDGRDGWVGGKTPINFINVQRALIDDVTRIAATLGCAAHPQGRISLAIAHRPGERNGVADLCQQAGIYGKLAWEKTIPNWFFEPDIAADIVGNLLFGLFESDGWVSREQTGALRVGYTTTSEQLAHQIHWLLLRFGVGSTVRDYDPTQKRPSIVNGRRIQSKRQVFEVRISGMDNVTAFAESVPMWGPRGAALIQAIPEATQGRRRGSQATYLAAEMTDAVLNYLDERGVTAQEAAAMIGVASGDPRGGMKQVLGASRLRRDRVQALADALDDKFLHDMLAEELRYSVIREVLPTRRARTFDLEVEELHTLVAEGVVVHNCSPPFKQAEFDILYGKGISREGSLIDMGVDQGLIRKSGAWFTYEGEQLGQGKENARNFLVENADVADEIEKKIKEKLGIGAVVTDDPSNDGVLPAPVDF
Rv3671c confirm = Rv3671c protease inhibition, confirmation; shares compounds with Rv3671c protease; inhibition, % at 5.96 µM; actives 40% (n = 140); AID 2761
DNA intercalat = intercalates into DNA, flagged in counter-screen; AID 463198; acridine orange-DNA binding, fluorescence polarization; actives 60% (n = 35); AC50, µM; shares compounds with Mtb UGM inh;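 active means fitted AC50 no greater than ten times the top concentration tested, cut at about 17 µM in these data; inconclusive means flat fit with 30 to 70% signal change, or an unreliable fit; inactive means AC50 beyond ten times the top concentration tested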
Mtb FBA inh conf = Mtb FBA inhibition, confirmed | purified M. tuberculosis FBA, fluorescence read-out | inhibition, % at 1 µM | actives 78% (n = 5,600) | shares compounds with Mtb FBA inh; in the data active means inhibition above about 27%;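 further: 0% = vehicle wells and 100% = reference inhibitor wells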
GDH-TPI counter-2 = counter-screen for M. tuberculosis FBA inhibitors: GDH-TPI coupled enzyme inhibition; shares compounds with Mtb FBA inh; GDH-TPI coupled enzyme counterscreen, fluorescence; inhibition, % at 1 µM; actives 81% (n = 5,600); in the data active means inhibition above about 10%
Numbers without * were called inactive; i = inactive; ? = inconclusive; · = no result given; + = active, no number. Most compounds without a hit are left out; they make up all but 4% or so of the library. Unless noted, no stated cut-off is given here; in the data, active means inhibition above about 38%; inactive means the rest.

SMILES	GDH-TPI counter-1	Mtb betalactam	Mtb FBA inh	Rv3671c protease	Mtb UGM inh	RecA splice inh	Rv3671c confirm	others
O=C(NCC1CCCO1)c1onc(CSc2ccccc2)c1C(=O)O (stereo unspecified)	-0.8	-1.9	-1.1	-0.6	-2.0	-0.5	·
CNc1ccc2c3c(cccc13)C(=O)N(C)C2=O	5.2	4.8	-10.8	76.8*	?	-294.7	68.8*
O=C(Nc1nnc(S(=O)(=O)N2CCCCC2)s1)c1cccc(Br)c1	10.0	8.0	0.2	0.2	1.6	-0.3	·
CCNC(=O)C(Cc1ccccc1)NC(=O)OCc1ccccc1 (stereo unspecified)	-0.6	-0.7	-2.8	1.2	2.2	0.1	·
O=c1cc[nH]c2c(Cl)cccc12	16.5	-4.0	2.8	-4.5	-0.5	-2.6	·
COC(=O)c1oc(-c2ccccc2)nc1C	0.9	-0.6	3.2	7.6	1.2	-3.9	·
O=c1cc[nH]c2c1ccc1c(=O)cc[nH]c12	10.0	-1.5	23.9	50.2*	1.5	-1.8	14.6
O=C(CNC(=O)c1ccc(Cl)c([N+](=O)[O-])c1)NCC1CCCO1 (stereo unspecified)	-3.0	-0.7	-0.1	-2.4	3.6	-3.3	·
O=C(O)c1cc(O)c2c(c1)[C@@H]([C@H]1c3cc(C(=O)O)cc(O)c3C(=O)c3c(O[C@@H]4O[C@H](CO)[C@@H](O)[C@H](O)[C@H]4O)cccc31)c1cccc(O[C@@H]3O[C@H](CO)[C@@H](O)[C@H](O)[C@H]3O)c1C2=O	·	12.7	·	71.3*	-0.6	·	20.6
O=C1c2ccccc2-c2onc3ccc(NCCCn4ccnc4)c1c23	·	31.1	·	131.4*	83.0*	29.5	135.5*	DNA intercalat=2.5*
CCn1c(NC(C)=O)nc2ccccc21	2.5	71.5	-2.9	9.1	-2.7	-1.8	·
CCCCNC(=O)COC(=O)c1ccc(Cl)c(S(N)(=O)=O)c1	14.2	-4.9	2.2	43.4*	0.4	·	-5.0
CC(=O)Nc1ccc(C(=O)COC(=O)c2cccs2)c(F)c1	9.2	9.3	2.5	1.0	1.1	·	·
CC1(C)CC(=O)C=C(c2ccc(COC(=O)c3cccc(C(F)(F)F)c3)cc2)C1=O	4.3	·	2.2	·	·	·	·
CN(C)c1nc2sc3c(c2c(=O)n1C)CC(C)(C)OC3	18.6	-3.5	1.4	5.8	3.5	-1.5	·
O=C(NCc1cccs1)c1cccc(Nc2nc3ccc(Br)cc3[nH]2)c1	-7.9	-9.3	-0.5	43.3*	0.3	8.5	37.4*
CC(=O)Cc1nsc(NC(=O)c2ccc(-c3ccc(Cl)cc3Cl)o2)n1	-0.6	1.5	2.1	8.7	1.1	-1.1	·
O=c1c(N=Nc2ccc(O)cc2)c(-c2ccccc2)[nH]n1-c1ccc([N+](=O)[O-])cc1	-13.4	·	-1.8	16.8	1.7	1.6	·
CCC(=O)c1ccc(OC(=O)Cc2ccc(OC)cc2)cc1	10.3	4.4	1.4	50.9*	0.7	12.2	55.2*
COCCCNc1c2c3c(cccc3[nH]c1=O)C(=O)c1ccccc1-2	11.8	-1.0	-5.7	137.3*	101.9*	·	144.7*
C=CCn1cc(/C=N/Nc2nc3ccccc3[nH]2)c2ccccc21	17.9	91.3	4.4	40.0*	0.5	26.4	68.2*
Cc1cc(O)ccc1N=Cc1c(C(F)(F)F)[nH][nH]c1=O	1.9	1.5	-2.9	98.7*	5.1	-5.6	-4.1
CCn1cc(C(=O)O)c(=O)c2cc(F)c(N3CCN(C(=S)NC(=O)c4cccc(F)c4)CC3)cc21	13.9	14.0	0.2	8.7	0.5	-3.8	·
Cc1ccc(OCC(=O)Nc2ccc(C(=O)Nc3ccccc3C(=O)O)cc2)cc1C	6.2	·	0.8	·	·	·	·
Cc1ccc(-c2cc(-c3ccc(C)cc3)[n+](-c3ccc(C(=O)O)cc3)c(-c3ccc(C)cc3)c2)cc1	24.1	8.4	18.9	-3.8	1.5	-0.4	·
SMILES	GDH-TPI counter-1	Mtb betalactam	Mtb FBA inh	Rv3671c protease	Mtb UGM inh	RecA splice inh	Rv3671c confirm	others
CC1(C)Cc2c(C#N)c(NCCc3ccccc3)nc(-c3ccco3)c2CO1	13.4	-12.8	35.2*	80.5*	-0.1	2.8	14.9	Mtb FBA inh conf=170.7*;GDH-TPI counter-2=135.2*
Cc1cc(OC(=O)c2ccco2)c2c3c(c(=O)oc2c1)CCCC3	4.8	99.9	2.4	59.5*	-1.6	0.8	73.3*
CCOC(=O)c1ccc(NC(=O)c2cn(-c3ccccc3)nc2-c2ccncc2)cc1	9.5	-1.5	0.4	192.7*	-4.2	0.4	-40.2
CN(C)/C=C1\C=C2C(=O)c3ccccc3N2C1=O	10.2	-7.1	-10.1	11.9	103.2*	i	·	DNA intercalat=0.458*
O=C(Oc1cncc(Cl)c1)c1ccco1	5.2	-4.4	33.1*	62.6*	-0.8	-4.7	87.9*	Mtb FBA inh conf=56.5*;GDH-TPI counter-2=62.3*
Cc1ccc(C(=O)N/C(=C\c2cn(C)c3ccccc23)C(=O)NCCCn2ccnc2)cc1	14.2	-3.0	-0.6	-4.2	-2.7	-1.3	·
CCCCCC(=O)NNC(=S)NC(=O)c1cccc([N+](=O)[O-])c1	2.2	93.0	-1.1	4.8	-2.3	1.0	·
CC(=O)Nc1nc2cc3c(cc2s1)OCO3	8.0	2.6	-3.6	-1.9	-4.8	1.3	·
Cc1cc(C)cc(-n2c(O)c(C=NC3CCS(=O)(=O)C3)c3ccccc3c2=O)c1 (stereo unspecified)	21.2	-2.9	-1.0	58.4*	-1.7	1.5	47.8*
Cc1cccc2c(N=O)c(O)[nH]c12	19.8	-8.8	-1.6	47.9*	1.4	0.3	31.3
Cc1noc(C(=O)Nc2ccc(F)c(Cl)c2)c1Cl	0.4	0.3	0.3	61.3*	-3.1	-1.4	-4.7
COCCNCC(=O)Nc1ccc(C)c(S(=O)(=O)N2CCCCC2)c1	-8.5	-3.9	-7.2	2.9	2.7	3.5	·
O=C(NC(=S)NNC(=O)c1ccccc1O)c1cccnc1	14.2	6.4	-1.7	46.7*	1.8	3.3	43.8*
CCOc1ccc(-n2cnnn2)cc1S(=O)(=O)Nc1c(C)cccc1C	1.6	1.2	-0.4	-6.4	-0.4	2.6	·
CCOC(=O)C1=C(NC(=S)NC(=O)c2ccccc2)c2ccccc2CC1C(C)C (stereo unspecified)	1.5	-3.4	2.4	54.6*	-6.3	4.5	-12.1
O=C(COC(=O)C1CC1)Nc1ccc(Cl)cn1	-2.5	24.4	-1.7	3.5	-0.2	·	·
COc1cc(OC)nc(NC(=O)COC(=O)c2cccc(Cl)c2)n1	7.5	-0.1	0.4	+	-0.3	-4.2	-14.7
COCCN(C(=O)COC(=O)C12CC3CC(CC(C3)C1)C2)c1c(N)n(Cc2ccccc2)c(=O)[nH]c1=O	0.0	·	0.2	·	·	·	·
COc1ccc(C2C(C(N)=O)=C(C)Nc3nc(CCCO)nn32)cc1OC (stereo unspecified)	-2.5	-6.8	3.1	1.2	1.1	-0.7	·
CC(=O)Nc1cccc(Oc2nc(NCCN(C)C)nc3ccsc23)c1	-1.8	·	5.7	·	·	·	·

Source: PubChem (several laboratories)
